The record followed here is PubChem BioAssay (EPA / NIEHS).

Results filed as inconclusive are left out. The source made the active and inactive calls. How the source made its calls: active means hit-call score of the fitted dose curve at least 0.9, where 1 is the maximum; inconclusive means response in the unintended direction; inactive means score below 0.9.

In general, AC50 refers to the midpoint of the concentration-response curve, whichever way the signal moves.

The nature of the experiment: ACEA_ER_80hr: ACEA Biosciences xCELLigence Real-Time Cell Analysis on Estrogen Receptor Agonism for Proliferation (AID 2282667). The note with it: T47D proliferation, impedance (xCELLigence), 80 h. A digest of the protocol:
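Estrogen-driven proliferation is captured as electrode impedance in T47D cells 80 h after compound addition. Test articles ran at 8 concentrations, 1:4 dilutions from 100 uM final, in two replicate plates.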
On to `C=C(C)C(=O)OCCC[Si](OC)(OC)OC`, for which the compound was classed as inactive.

Regarding `O=c1cc(-c2ccc(O)cc2)oc2cc(O)cc(O)c12`, the AC50 is 1.33 µM (active).

With `O=S(=O)(O)C(F)(F)C(F)(F)OC(F)(F)C(F)(F)F`, the compound was classed as inactive.

Take `CCCCCCCCCCCCOC(C)=O`: the outcome was inactive.

Turning to `CC/C=C\CCOC(=O)C(C)C`, the call was inactive.

Consider `C=CC(=O)OCC(CO)(COC(=O)C=C)COC(=O)C=C`, for which the compound was classed as inactive.

As for `CC(=O)OC(C)(C)C1CC=C(C)CC1` (configuration not stated), the compound was called inactive.

In the case of `OC[C@@H](O)[C@H](O)[C@@H](O)[C@@H](O)CO`, the compound was called inactive.

For the compound `CC(=O)c1ccc(C)cc1`, the compound was classed as inactive.

`CC(O)CN` (configuration not stated): the compound was classed as inactive.

On to `CCCCOCC(C)OCC(C)O` (configuration not stated), for which the compound was called inactive.

`CC(C)(C)c1cccc(O)c1`: the call was inactive.

Consider `OCCCO`, for which the call was inactive.

In the case of `C=C(C)C(=O)OCCC(F)(F)C(F)(F)C(F)(F)C(F)(F)C(F)(F)C(F)(F)C(F)(F)C(F)(F)F`, the compound was called inactive.

As for `Cc1cc(N)n(-c2ccccc2)n1`, the compound was classed as inactive.

For the compound `CC(O)CNCC(C)O` (configuration not stated), the AC50 was 13.1 µM (active).

For `CC1(C)CC(=O)CC(C)(C)N1`, the compound was called inactive.

With `CCCc1ccc(N)cc1`, the compound was called inactive.

Turning to `C=CCOCC(O)CO` (configuration not stated), the concentration at half-maximal activity (AC50) was 0.0285 µM (active).

As for `[Na+]`, the call was inactive.

`O=S1(=O)CC=CC1`: the outcome was inactive.

Take `CCO[Si](CC)(OCC)OCC`: the outcome was inactive.

In the case of `Cc1cc(O)c2c(c1)C(=O)c1cc(O)cc(O)c1C2=O`, the AC50 is 0.493 µM (active).

With `NC(=O)c1cccnc1`, the compound was called inactive.

With `N[C@@H](CCC(=O)O)C(=O)O`, the compound was called inactive.

With `CC1=CCC(=C(C)C)CC1`, the compound was classed as inactive.

`c1ccc2c(c1)-c1ccc3ccc4cccc5cc-2c1c3c45`: the result was inactive.

As to `CCC(C)(CCCC(C)C)OC(C)=O` (configuration not stated), the compound was called inactive.

With `O=Cc1ccccc1O`, the AC50 is 10.7 µM (active).

Take `CC(=O)CC(C)(C)C1CCCCC1`: the outcome was inactive.

As for `CCOC(=O)CC(C)C`, the call was inactive.

With `CCC(=O)OC(C)(C)C1CC=C(C)CC1` (configuration not stated), the compound was called inactive.

With `Cc1ccc(C(C)(C)O)cc1`, the call was inactive.

As for `O=C1OCc2ccccc21`, the compound was called inactive.

For the compound `C=CCOC(=O)/C=C\C(=O)OCC=C`, the compound was classed as inactive.

For the compound `CCCCCCCCCCOC(=O)c1ccccc1C(=O)OCCCCCCCC`, the call was inactive.

Consider `CC12CCC(C1)C(C)(C)C2O` (configuration not stated), for which the compound was called inactive.
